Assay [1] relates to MILI (PIWIL2) piRISC loaded with L1MC piRNA (26 nt). The experiment in a line: pre-steady-state target cleavage rate (min^-1); guide: L1MC piRNA 5'p-UAACUAAAUACUAUGCAAGCUGUAGG; higher = faster piRNA-guided slicing of the target. A digest of the protocol: (§1)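 Cleave-'n-Seq used a transcribed, DNA-blocked target RNA library at 0.1 nM and active affinity-purified piRISC with one synthetic guide at 1 nM, with or without 500 nM GTSF1 partner protein, in HEPES–potassium acetate buffer at 33 °C for 0–8 or 0–960 min. Uncleaved targets were sequenced and normalised to depth and to weakly complementary targets, and three trials were pooled with k3 capped at 0.0001 min^-1. The pre-steady-state cleavage rate was estimated by a burst-and-steady-state fit.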

For assay [2], the system named is EfPiwi piRISC loaded with L1MC piRNA (26 nt). The experiment in a line: pre-steady-state target cleavage rate (min^-1); auxiliary factor: 500 nM Ephydatia muelleri Gtsf1; guide: L1MC piRNA 5'p-UAACUAAAUACUAUGCAAGCUGUAGG; MIWI and MILI are mouse PIWI proteins and EfPiwi is from a freshwater sponge; tags in brackets are library labels; higher = faster piRNA-guided slicing of the target. The method in brief: as §1
[3] abbreviates: auxiliary factor: 500 nM mouse GTSF1.
Where [4] appears, read: auxiliary factor: none (no GTSF1).

± gives the standard deviation.

As for UCCUCCUACAGCUUGCAUAGUAUUUGAGUUA, the “pre-steady-state target cleavage rate” value came out at 0.199 ± 0.028 in assay [1] (setting [3]), 0.00484 ± 0.0026 in assay [1] (setting [4]) and 0.00541 ± 0.0025 in assay [2].
For the sequence UCCUCCUACAGCUUCGCAUAGUAUUUAGUUA, the entries for the “pre-steady-state target cleavage rate” value in assay [1] (setting [3]), in assay [1] (setting [4]) and in assay [2] were 0.282 ± 0.015, 0.00644 ± 0.0025 and 0.121 ± 0.032, respectively.
UCCUGGUAGAGCUAGCAUAGUAUUUAGUUA: the figures for the “pre-steady-state target cleavage rate” value in assay [1] (setting [3]), in assay [1] (setting [4]) and in assay [2] were 0.216 ± 0.019, 0.00986 ± 0.0028 and 0.00968 ± 0.0033, respectively.
The corresponding values for UCCUGGAACAGCUUCGCAUAGUAUUUAGUUA are 0.237 ± 0.016, 0.00647 ± 0.0022 and 0.0367 ± 0.008.
Regarding UCCUGGAUGAGCUUGCAUUGUAAUUAGUUA, the figures for the “pre-steady-state target cleavage rate” value in assay [1] (setting [3]), in assay [1] (setting [4]) and in assay [2] were 0.0683 ± 0.013, 0.0035 ± 0.0031 and 0.00306 ± 0.0025, respectively.
The corresponding values for UCCUGGAUCAGCUUGCAUAGUAAAUAGUUA are 0.171 ± 0.024, 0.00496 ± 0.0026 and 0.00673 ± 0.0027.
Take “UCCUGGAUGUCGAUGCAUAGUAUUUAGUUA [g2:g17:cont:t1A]”: the figures for the “pre-steady-state target cleavage rate” value in assay [1] (setting [3]), in assay [1] (setting [4]) and in assay [2] were 0.124 ± 0.017, 0.0067 ± 0.0017 and 0.00648 ± 0.0023, respectively.
As to UCCUGGAUGUCGUUCGCAUAGUAUUUAGUUA, the entries for the “pre-steady-state target cleavage rate” value in assay [1] (setting [3]), in assay [1] (setting [4]) and in assay [2] were 0.101 ± 0.013, 0.00567 ± 0.0028 and 0.00486 ± 0.0031, respectively.
On to UCCUGGAUGUGCUUGCAUAGUAUUUAAUUA, for which the “pre-steady-state target cleavage rate” value was 0.0357 ± 0.011 in assay [1] (setting [3]), 0.00315 ± 0.003 in assay [1] (setting [4]) and 0.113 ± 0.038 in assay [2].
Take UCCUGCUUCACCUUGCAUAGUAUUUAGUUA: the “pre-steady-state target cleavage rate” value was determined as 0.228 ± 0.027 in assay [1] (setting [3]), 0.00696 ± 0.0025 in assay [1] (setting [4]) and 0.0076 ± 0.0034 in assay [2].
In the case of UCCUGGUACAACUUGCAUAGUAUUUAGUUA, the “pre-steady-state target cleavage rate” value in assay [1] (setting [3]) turned out to be 0.273 ± 0.023; in assay [1] (setting [4]) it was 0.012 ± 0.0031; in assay [2] it was 0.017 ± 0.0059.
For UCCUCCUUCAGCUUGCAUAGUAUUUAGAUA, the “pre-steady-state target cleavage rate” value in assay [1] (setting [3]) was 0.157 ± 0.022; in assay [1] (setting [4]), 0.00242 ± 0.0024; in assay [2], 0.00476 ± 0.0027.
In the case of UCCUCCUAGAGCUUGCAUAGUAUUUAGUAA, the “pre-steady-state target cleavage rate” value was found to be 0.201 ± 0.021 in assay [1] (setting [3]), 0.00313 ± 0.0024 in assay [1] (setting [4]) and 0.00608 ± 0.0021 in assay [2].
On to UCCUGGAACAGCUUGCUAAGUAUUUAGUUA, for which the “pre-steady-state target cleavage rate” value in assay [1] (setting [3]) was determined as 0.129 ± 0.015; in assay [1] (setting [4]) it was 0.00361 ± 0.0028; in assay [2], 0.00374 ± 0.0032.
As to UCCUCCUUACAGCUUGCAUAGUAUUUAGUUA, the “pre-steady-state target cleavage rate” value was 0.301 ± 0.014 in assay [1] (setting [3]), 0.011 ± 0.0028 in assay [1] (setting [4]) and 0.117 ± 0.03 in assay [2].
Regarding UCCUGCUACAGGUUGCAUACUAUUUAGUUA, the results for the “pre-steady-state target cleavage rate” value in assay [1] (setting [3]), in assay [1] (setting [4]) and in assay [2] were 0.0385 ± 0.0068, 0.00412 ± 0.002 and 0.00621 ± 0.0019, respectively.
Take UCCUGGAUGUGCUUGCAUCGUAUUUAGUUA: the figures for the “pre-steady-state target cleavage rate” value in assay [1] (setting [3]), in assay [1] (setting [4]) and in assay [2] were 0.0778 ± 0.017, 0.0103 ± 0.0028 and 0.00598 ± 0.0028, respectively.
UCCUGCUACAGCUUGCAUGUAUUUAGUUA: the “pre-steady-state target cleavage rate” value in assay [1] (setting [3]) amounted to 0.104 ± 0.02; in assay [1] (setting [4]) it was 0.00362 ± 0.0023; in assay [2], 0.00438 ± 0.0028.
As for UCCUGGAACAACUUGCAUAGUAUUUAGUUA, the “pre-steady-state target cleavage rate” value in assay [1] (setting [3]) was determined as 0.262 ± 0.022; in assay [1] (setting [4]), 0.0104 ± 0.0027; in assay [2] it was 0.0809 ± 0.023.
As to UCCUGGUACGAGCUUGCAUAGUAUUUAGUUA, the figures for the “pre-steady-state target cleavage rate” value in assay [1] (setting [3]), in assay [1] (setting [4]) and in assay [2] were 0.247 ± 0.045, 0.0102 ± 0.0039 and 0.00873 ± 0.0027, respectively.
Taken in the same sequence, the figures for UCCUGGUACACCAUGCAUAGUAUUUAGUUA were 0.176 ± 0.033, 0.0052 ± 0.0033 and 0.00335 ± 0.0031.
Turning to UCCUGCUACAGCUUGGAAAGUAUUUAGUUA, the “pre-steady-state target cleavage rate” value in assay [1] (setting [3]) is 0.138 ± 0.012; in assay [1] (setting [4]), 0.00897 ± 0.0022; in assay [2] it was 0.0208 ± 0.0042.
UCCUGGAUGUCGUGUGCAUAGUAUUUAGUUA: the results for the “pre-steady-state target cleavage rate” value in assay [1] (setting [3]), in assay [1] (setting [4]) and in assay [2] were 0.102 ± 0.015, 0.00602 ± 0.0035 and 0.0038 ± 0.0033, respectively.
As for UCCUGGAACAGCUUGGUUAGUAUUUAGUUA, the “pre-steady-state target cleavage rate” value stood at 0.213 ± 0.02 in assay [1] (setting [3]), 0.0126 ± 0.0037 in assay [1] (setting [4]) and 0.0135 ± 0.005 in assay [2].
Taken in the same sequence, the figures for UCCUGGAUGAGCUAGCAUAGUAAUUAGUUA were 0.131 ± 0.018, 0.00472 ± 0.0025 and 0.00293 ± 0.0021.

For the origin of these results see the supplement of paper PMC10338343.
